Reference: PubChem BioAssay AID1159580 (chemical genetic matrix, 2015)
The campaign covered roughly 5,500 compounds. About 2,000 (36%) were called active. Roughly 18% stayed inconclusive and do not appear here. Cut-off read from the data, not from the text of the source: active = normalized growth mostly below about 0.91 (no sharp cut-off); inconclusive = no clear call, values can overlap the other calls; inactive = mostly above about 0.92. This is one part of the list.

Assay: chemical genetic growth profiling, strain panel (AID 1159580);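 note: tested at 20 µM; growth read once vehicle control cultures reached saturation at 30 °C; 1 = growth at the plate median or of vehicle wells; lower values mean less growth of the strain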
Conditions: growth OD

Measured: normalized growth

CC(=O)NS(=O)(=O)c1ccc(N)cc1
inactive: S. cerevisiae deletion strains, locus YJR066W, strain TOR1, stronger effect = lower value 0.931 | S. cerevisiae deletion strains, locus YKL009W, strain mrt4, stronger effect = lower value 0.975 | S. cerevisiae deletion strains, locus YKL068W, stronger effect = lower value 0.989 | S. cerevisiae deletion strains, locus YKL085W, strain MDH1 (second series), stronger effect = lower value 0.982 | S. cerevisiae deletion strains, locus YKL085W, strain MDH1, stronger effect = lower value 0.982 | S. cerevisiae deletion strains, locus YKL160W, strain elf1, stronger effect = lower value 1 | S. cerevisiae deletion strains, locus YKL190W, strain CNB1, stronger effect = lower value 0.997 | S. cerevisiae deletion strains, locus YKR001C, strain vps1, stronger effect = lower value 0.975 | S. cerevisiae deletion strains, locus YKR026C, strain gcn3, stronger effect = lower value 1.01 | S. cerevisiae deletion strains, locus YKR091W, strain srl3, stronger effect = lower value 1.01 | S. cerevisiae deletion strains, locus YLL001W, strain dnm1, stronger effect = lower value 1 | S. cerevisiae deletion strains, locus YLL026W, stronger effect = lower value 1.01 | S. cerevisiae deletion strains, locus YLL041C, strain sdh2, stronger effect = lower value 1.02 | S. cerevisiae deletion strains, locus YLR027C, strain aat2, stronger effect = lower value 1.01 | S. cerevisiae deletion strains, locus YLR039C, strain RIC1, stronger effect = lower value 1 | S. cerevisiae deletion strains, locus YLR058C, strain SHM2, stronger effect = lower value 0.992 | S. cerevisiae deletion strains, locus YLR102C, strain apc9, stronger effect = lower value 0.988 | S. cerevisiae deletion strains, locus YLR113W, strain HOG1, stronger effect = lower value 0.983 | S. cerevisiae deletion strains, locus YLR221C, strain rsa3, stronger effect = lower value 1.01 | S. cerevisiae deletion strains, locus YLR258W, strain gsy2, stronger effect = lower value 1.01 | S. cerevisiae deletion strains, locus YLR262C, strain YPT6 (second series), stronger effect = lower value 1.03 | S. cerevisiae deletion strains, locus YLR262C, strain YPT6, stronger effect = lower value 1 | S. cerevisiae deletion strains, locus YLR268W, strain sec22, stronger effect = lower value 0.945 | S. cerevisiae deletion strains, locus YLR320W, strain mms22, stronger effect = lower value 1.01 | S. cerevisiae deletion strains, locus YLR330W, strain CHS5, stronger effect = lower value 0.993 | S. cerevisiae deletion strains, locus YLR342W, strain FKS1 (second series), stronger effect = lower value 0.992 | S. cerevisiae deletion strains, locus YLR342W, strain FKS1, stronger effect = lower value 1.01 | S. cerevisiae deletion strains, locus YLR357W, strain rsc2, stronger effect = lower value 1.04 | S. cerevisiae deletion strains, locus YLR370C, strain arc18, stronger effect = lower value 1.01 | S. cerevisiae deletion strains, locus YLR371W, strain rom2, stronger effect = lower value 0.98 | S. cerevisiae deletion strains, locus YLR384C, strain iki3, stronger effect = lower value 1.01 | S. cerevisiae deletion strains, locus YLR418C, strain cdc73, stronger effect = lower value 0.968 | S. cerevisiae deletion strains, locus YML016C, strain PPZ1, stronger effect = lower value 0.99 | S. cerevisiae deletion strains, locus YML032C, strain rad52, stronger effect = lower value 0.976 | S. cerevisiae deletion strains, locus YML120C, strain ndi1, stronger effect = lower value 1.01 | S. cerevisiae deletion strains, locus YML124C, strain tub3, stronger effect = lower value 0.977 | S. cerevisiae deletion strains, locus YMR058W, strain fet3, stronger effect = lower value 1.03 | S. cerevisiae deletion strains, locus YMR078C, strain ctf18, stronger effect = lower value 0.985 | S. cerevisiae deletion strains, locus YMR125W, strain sto1, stronger effect = lower value 1 | S. cerevisiae deletion strains, locus YMR129W, stronger effect = lower value 1.01 | S. cerevisiae deletion strains, locus YMR205C, strain PFK2, stronger effect = lower value 1.02 | S. cerevisiae deletion strains, locus YMR223W, strain ubp8, stronger effect = lower value 0.996 | S. cerevisiae deletion strains, locus YMR231W, strain pep5, stronger effect = lower value 1.01 | S. cerevisiae deletion strains, locus YMR307W, strain GAS1, stronger effect = lower value 0.985 | S. cerevisiae deletion strains, locus YNL067W, strain RPL9B, stronger effect = lower value 1 | S. cerevisiae deletion strains, locus YNL071W, strain lat1, stronger effect = lower value 0.999 | S. cerevisiae deletion strains, locus YNL128W, strain TEP1, stronger effect = lower value 0.978 | S. cerevisiae deletion strains, locus YNL183C, strain NPR1, stronger effect = lower value 0.951 | S. cerevisiae deletion strains, locus YNL209W, strain ssb2, stronger effect = lower value 1.03 | S. cerevisiae deletion strains, locus YNL233W, strain BNI4, stronger effect = lower value 0.993 | S. cerevisiae deletion strains, locus YNL248C, strain rpa49, stronger effect = lower value 1.03 | S. cerevisiae deletion strains, locus YNL250W, strain rad50, stronger effect = lower value 0.971 | S. cerevisiae deletion strains, locus YNL271C, strain bni1, stronger effect = lower value 0.973 | S. cerevisiae deletion strains, locus YNL298W, strain CLA4, stronger effect = lower value 0.974 | S. cerevisiae deletion strains, locus YNL307C, strain MCK1, stronger effect = lower value 0.97 | S. cerevisiae deletion strains, locus YNL322C, strain KRE1 (second series), stronger effect = lower value 0.995 | S. cerevisiae deletion strains, locus YNL322C, strain KRE1, stronger effect = lower value 0.992 | S. cerevisiae deletion strains, locus YNR049C, strain mso1, stronger effect = lower value 1.01 | S. cerevisiae deletion strains, locus YNR052C, strain pop2, stronger effect = lower value 0.977 | S. cerevisiae deletion strains, locus YOL006C, strain TOP1, stronger effect = lower value 1.02 | S. cerevisiae deletion strains, locus YOL012C, strain htz1 0.651 | S. cerevisiae deletion strains, locus YOL147C, strain pex11, stronger effect = lower value 0.985 | S. cerevisiae deletion strains, locus YOR001W, strain rrp6, stronger effect = lower value 1.02 | S. cerevisiae deletion strains, locus YOR061W, strain CKA2, stronger effect = lower value 0.989 | S. cerevisiae deletion strains, locus YOR069W, strain VPS5, stronger effect = lower value 0.984 | S. cerevisiae deletion strains, locus YOR070C, strain gyp1, stronger effect = lower value 1.02 | S. cerevisiae deletion strains, locus YOR080W, strain dia2, stronger effect = lower value 1.01 | S. cerevisiae deletion strains, locus YOR083W, strain WHI5, stronger effect = lower value 1 | S. cerevisiae deletion strains, locus YOR106W, strain vam3, stronger effect = lower value 1.02 | S. cerevisiae deletion strains, locus YOR136W, strain idh2, stronger effect = lower value 0.996 | S. cerevisiae deletion strains, locus YOR144C, strain elg1, stronger effect = lower value 0.987 | S. cerevisiae deletion strains, locus YOR184W, strain ser1, stronger effect = lower value 0.989 | S. cerevisiae deletion strains, locus YOR231W, strain MKK1, stronger effect = lower value 0.997 | S. cerevisiae deletion strains, locus YOR265W, strain rbl2, stronger effect = lower value 1.01 | S. cerevisiae deletion strains, locus YOR270C, strain vph1, stronger effect = lower value 1.04 | S. cerevisiae deletion strains, locus YOR290C, strain snf2, stronger effect = lower value 1 | S. cerevisiae deletion strains, locus YOR316C, strain cot1, stronger effect = lower value 0.982 | S. cerevisiae deletion strains, locus YPL051W, strain arl3, stronger effect = lower value 1.02 | S. cerevisiae deletion strains, locus YPL078C, strain atp4, stronger effect = lower value 1.01 | S. cerevisiae deletion strains, locus YPL106C, strain sse1, stronger effect = lower value 1.01 | S. cerevisiae deletion strains, locus YPL240C, strain hsp82, stronger effect = lower value 1.02 | S. cerevisiae deletion strains, locus YPL241C, strain CIN2, stronger effect = lower value 0.995 | S. cerevisiae deletion strains, locus YPL256C, strain CLN2, stronger effect = lower value 1 | S. cerevisiae deletion strains, locus YPR119W, strain clb2, stronger effect = lower value 0.995 | S. cerevisiae deletion strains, locus YPR141C, strain kar3, stronger effect = lower value 0.981 | S. cerevisiae deletion strains, locus YPR163C, strain tif3, stronger effect = lower value 0.982 | S. cerevisiae deletion strains, locus YPR167C, strain met16, stronger effect = lower value 0.982 | S. cerevisiae deletion strains, strain wtn01, stronger effect = lower value 0.969 | S. cerevisiae strains, strain wild type, stronger effect = lower value 1
